Data taken from PMC4552634, “A New Set of Chemical Starting Points with Plasmodium falciparum Transmission-Blocking Potential for Antimalarial Drug Discovery” (PLoS ONE, 2015).
The campaign covered roughly 13,000 compounds. About 3,200 (25%) showed an effect of 50% or more. This is one part of the list.

Tested on: P. falciparum stage V gametocytes
Set-up: BacTiter-Glo ATP luminescence viability of purified stage V gametocytes in 384-well plates, per cent inhibition versus DMSO
Conditions: 48 h, 5 µM; inhibitor

Row | SMILES | % Inhibition
1 | O=C(O)C1CC(=O)N(c2ccc(Cl)cc2)C1 (centres unmarked) [TCMDC-125862] | 2.166%
2 | Oc1ccc(Cl)cc1CN1CCC(CCOC(c2ccccc2)c2ccccc2)CC1 [TCMDC-136036] | 7.087%
3 | Fc1ccc2[nH]c(-c3ccc(-c4ccc(CNCCc5ccncc5)cc4)cc3)nc2c1.O=C(O)C(F)(F)F [TCMDC-132851] | -25.93%
4 | C=CCNc1cc(-c2ccccn2)nc(-c2ccccn2)n1 [TCMDC-123787] | 23.88%
5 | O=C1COc2ccccc2N1C/C=C(\CN1CCC(c2ccccc2)CC1)c1cc(Cl)cc(Cl)c1 [TCMDC-134528] | -40.54%
6 | Cc1ccc(NC(=O)c2cccc(CN3CCCN(CC4CCCCC4)CC3)c2)cc1F [TCMDC-135958] | -34.77%
7 | CN(C)C(CNC(=O)c1cc(-c2ccncc2)c(-c2cc3ccccc3[nH]2)o1)c1ccccc1 (centres unmarked) [TCMDC-135864] | 29.45%
8 | O=C(Nc1ccc(F)cc1)N1CCCN(c2ccnc3cc(Cl)ccc23)CC1 [TCMDC-133584] | -23.79%
9 | CC[C@H]1CN2CC[C@H]1C[C@@H]2[C@@H](O)c1cc(Cl)nc2ccc(OC)cc12 [TCMDC-137467] | -42.11%
10 | c1cc(CNCCN2CCNCC2)cc(-c2ccc(-c3nc4ccccc4[nH]3)cc2)c1 [TCMDC-132861] | 85.05%
11 | Cc1ccc(NC(=O)NC2CCN(CCC(NC(=O)Cc3ccccc3)c3ccc(Cl)c(Cl)c3)CC2)cc1 (stereo not drawn) [TCMDC-141708] | -50.52%
12 | Cc1cc(N[C@@H](Cc2ccccc2)C(=O)NCc2cccc(F)c2)nc(NCCc2ccc(F)cc2)n1 [TCMDC-134785] | 98.48%
13 | OC(CNCc1ccccc1OCc1ccccc1)c1cccc(Cl)c1 (centres unmarked) [TCMDC-140563] | -9.137%
14 | CC(=O)N[C@@H]1c2cc(C(C)=O)ccc2OC(C)(C)[C@@H]1O [TCMDC-139001] | 15.15%
15 | CCN1CCCC(Nc2ccnc3cc4ccccc4cc23)C1 (stereo not drawn) [TCMDC-123499] | 94.14%
16 | COc1ccc(OCCCN2CCN(CC(c3ccc(F)cc3)N3CCN(C(C)C)CC3)CC2)c2ccccc12 (stereo not drawn) [TCMDC-135639] | 74.93%
17 | N=C(N)c1ccc2nc(SCc3ccccc3)[nH]c2c1 [TCMDC-131872] | 24.07%
18 | O=C(NC1CC1c1ccccc1)N(CCCn1ccnc1)Cc1csc(-c2ccc(CNCc3ccccc3)cc2)n1 (stereo not drawn) [TCMDC-141644] | 86.73%
19 | Oc1ccc(CCNc2nc(NCCOc3ccccc3-c3ccccc3)nc(N3CCNCC3)n2)cc1 [TCMDC-134131] | -22.6%
20 | CC(C)CNCc1ccc(-c2ccc(CN(C(=O)NC3CCCCC3)C3CCN(Cc4ccccc4)CC3)cc2)cc1 [TCMDC-140635] | 103.7%
21 | COc1ccc2nc(C)cc(NN=Cc3cccc(Cl)c3)c2c1 [TCMDC-142077] | 106.6%
22 | CCc1cc2c(=O)c(-c3nc(C)cs3)c(N)oc2c(CN2CCCCC2)c1O [TCMDC-124016] | 0.6377%
23 | CC(=O)Nc1ccc(NC(=O)c2cc(-c3ccc(C)cc3O)n[nH]2)cc1 [TCMDC-125182] | 0.9116%
24 | CN(Cc1ccc(-c2ccc(C(F)(F)F)cc2)cc1)C(=O)Cn1c(CCc2cccc(F)c2F)cc(=O)c2ccc(OCCCN3CCCCC3)cc21 [TCMDC-141377] | 112.1%

Row | SMILES | % Inhibition
25 | CC(CC1CCCCC1)NCc1ccccc1OCCC(=O)N1CCCC1C(N)=O (centres unmarked) [TCMDC-140917] | -9.137%
26 | c1cncc(Oc2ccc(Nc3ccnc4cc(-c5cccc(CNCCN6CCOCC6)c5)ccc34)cc2)c1 [TCMDC-138492] | 84.98%
27 | c1ccc(Oc2ccc(Nc3ccnc4cc(-c5ccc(CNCCN6CCOCC6)o5)ccc34)cc2)cc1 [TCMDC-138398] | 12.11%
28 | CN1CCC(Oc2ccc(CN3CC[C@H](NC(=O)c4ccc(Cl)c(Cl)c4)C3)cc2Cl)C1 (stereo partly drawn) [TCMDC-140276] | 27.21%
29 | COc1cc(Cc2cnc(N)nc2N)cc(OC(C)C)c1OC [TCMDC-137645] | -10.21%
30 | N=c1n(CCN2CCCCC2)c2ccccc2n1CC(O)c1cccc(Br)c1 (centres unmarked) [TCMDC-125140] | 60.98%
31 | c1ccc(CCNCc2ccc(-c3cccc(CNc4ccc5ncccc5c4)c3)cc2)cc1 [TCMDC-140720] | 4.928%
32 | CCCCNc1cc(C)nc(NCc2ccccc2)n1 [TCMDC-123663] | 33.56%
33 | c1ccc(CCNCc2cccc(-c3ccc(CNc4ccc5ncccc5c4)cc3)c2)cc1 [TCMDC-140724] | 87.5%
34 | O=C(Nc1cccc(Cl)c1)N(CCCn1ccnc1)Cc1csc(-c2ccc(CNCc3ccccc3)cc2)n1 [TCMDC-141796] | 19.94%
35 | O=c1cc(NCCCNCc2ccc(Cl)c(Cl)c2)[nH]c2ccc(Oc3ccccc3)cc12 [TCMDC-139409] | 3.988%
36 | Cc1cc(OCCCN2CCC(NS(=O)(=O)c3ccc(Cl)c(Cl)c3)C2)c2ccccc2n1 (stereo not drawn) [TCMDC-136282] | -6.813%
37 | COc1ccc(NC(C)C(=O)Nc2ccc(Br)cc2)cc1S(=O)(=O)N1CCCCC1 (centres unmarked) [TCMDC-125032] | -25.53%
38 | COc1c(C)cc(I)cc1CNCCCNc1cc(=O)c2ccccc2[nH]1 [TCMDC-140056] | -89.66%
39 | O=S(=O)(c1ccccc1)C1CC1 [TCMDC-132010] | 2.082%
40 | CC(C)N1CCC(N(Cc2ccc(-c3ccc(C(F)(F)F)cc3)cc2)C(=O)Cn2c(CCc3cccc(F)c3F)nc(=O)c3cccnc32)CC1 [TCMDC-136049] | 118.8%
41 | CC(C)CNC(=S)N1CCCN(c2nc3ccc(Cl)cc3s2)CC1 [TCMDC-139465] | 24.85%
42 | Cc1cc(C(F)(F)F)n2nc(C3CCN(Cc4cc(C)c(O)c(C)c4)C3)cc2n1 (stereo not drawn) [TCMDC-124827] | 92.15%
43 | CCn1ccc2c(N3CCCC3=O)cc(C(=O)N[C@@H](Cc3ccccc3)[C@H](O)CNCc3cccc(OC)c3)cc21 [TCMDC-134129] | 8.959%
44 | O=C(/C=C/c1ccc(Cl)c(Cl)c1)NCCCCCN1CCC(NC(=O)Nc2cccc(Cl)c2F)CC1 [TCMDC-135721] | -53.7%
45 | COc1ccc(CNc2ccnc(-n3cnc4cc(C)c(C)cc43)n2)cc1Cl [TCMDC-135878] | 49.39%
46 | Cc1cccc2nc(-c3ccc(-c4ccc(NC(=O)CN5CCN(C)CC5)cc4)s3)[nH]c12 [TCMDC-136987] | -6.57%
47 | O=[N+]([O-])c1cc(/C=N/Nc2nc3nonc3nc2Nc2ccc(F)cc2)c(Cl)cc1Cl [TCMDC-124221] | -26.03%
